# In PubChem BioAssay (EPA / NIEHS):
# Several values for one entry are separate records, joined by “and”; a condition that tells them apart may be missing. Identical values can stand only once. More than one record can exist for a structure, and the calls need not agree. Activity calls are given as the source filed them. The calls were made as follows: active = hit-call score of the fitted dose curve at least 0.9, where 1 is the maximum; inactive = score below 0.9.
# Key:
# [1] = read-out: Monokine induced gamma interferon (MIG), CXCL9 (gene 4283); assay: BSK_KF3CT_MIG: BioMAP Diversity Plus: KF3CT Assay for Monokine induced gamma interferon (MIG) Biomarker Activity (AID 2284248); conditions: primary human keratinocytes with fibroblasts
# Summary of the method: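 Human keratinocyte plus foreskin fibroblast primary co-culture dosed with test chemical for 24 h; MIG level measured by ELISA and fitted in the positive direction against DMSO as baseline.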
# [2] = read-out: Plasminogen activator inhibitor-1 (PAI1), SERPINE1 (gene 5054); assay: BSK_KF3CT_PAI1: BioMAP Diversity Plus: KF3CT Assay for Plasminogen activator inhibitor-1 (PAI1) Biomarker Activity (AID 2284252); conditions: primary human keratinocytes with fibroblasts
# Summary of the method: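 Signal is PAI-1 detected by ELISA in a human skin-derived keratinocyte/fibroblast co-culture, 24 h after dosing; DMSO served as negative control and baseline.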
# [3] = read-out: Monocyte Chemoattractant Protein-1 (MCP1), CCL2 (gene 6347); assay: BSK_IMphg_MCP1: BioMAP Diversity Plus: IMphg Assay for Monocyte Chemoattractant Protein-1 (MCP1) Biomarker Activity (AID 2284253); conditions: primary human endothelial cells with macrophages
# Summary of the method: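 Human venular endothelial cells co-cultured with macrophages; MCP-1 measured by ELISA 24 hours post-dose and fitted against DMSO. Cytotoxicity monitored by SRB total-protein staining in parallel cultures.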
# [4] = read-out: Interleukin-8 (IL8), CXCL8 (gene 3576); assay: BSK_KF3CT_IL8: BioMAP Diversity Plus: KF3CT Assay for Interleukin-8 (IL8) Biomarker Activity (AID 2284254); conditions: primary human keratinocytes with fibroblasts
# Summary of the method: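 Human primary keratinocyte plus foreskin fibroblast co-culture dosed with test chemicals; IL-8 measured by ELISA 24 h after dosing. Activity fitted in the positive direction relative to DMSO negative control.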
# [5] = read-out: Plasminogen activator inhibitor-1 (PAI1), SERPINE1 (gene 5054); assay: BSK_MyoF_PAI1: BioMAP Diversity Plus: MyoF Assay for Plasminogen activator inhibitor-1 (PAI1) Biomarker Activity (AID 2284256); conditions: primary human lung fibroblasts;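 as to outcome: PAI-1 protein level measured by ELISA in fibroblast cultures; PAI-1 read 24 h after compound addition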
# Summary of the method: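 ELISA read-out of PAI-1 from primary human lung fibroblast cultures 24 h after dosing; gain-of-signal fit versus DMSO control.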
# CD69, CD69 (gene 969) = assay: BSK_IMphg_CD69: BioMAP Diversity Plus: IMphg Assay for CD69 Biomarker Activity (AID 2284257); conditions: primary human endothelial cells with macrophages
# Summary of the method: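 Human venular endothelial cells co-cultured with macrophages; CD69 quantified by ELISA 24 h after compound addition. Activity fitted in the positive direction relative to DMSO baseline; cytotoxicity tracked in parallel cultures via SRB total-protein staining.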
# [6] = read-out: Eotaxin 3, CCL26 (gene 10344); assay: BSK_BF4T_Eotaxin3: BioMAP Diversity Plus: BF4T Assay for Eotaxin 3 Biomarker Activity (AID 2284258); conditions: primary human bronchial epithelial cells with fibroblasts
# Summary of the method: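 Co-culture of human bronchial epithelial cells and dermal fibroblasts, exposed to chemicals for 24 h versus DMSO. Eotaxin-3 quantified by ELISA; cytotoxicity checked in parallel cultures by sulforhodamine B total-protein staining.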
# [7] = read-out: Monocyte Chemoattractant Protein-1 (MCP1), CCL2 (gene 6347); assay: BSK_BF4T_MCP1: BioMAP Diversity Plus: BF4T Assay for Monocyte Chemoattractant Protein-1 (MCP1) Biomarker Activity (AID 2284259); conditions: primary human bronchial epithelial cells with fibroblasts
# Summary of the method: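 Co-culture of bronchial epithelial cells and dermal fibroblasts dosed with chemical; MCP-1 measured by ELISA 24 h later. Activity fitted in positive direction versus DMSO; cytotoxicity checked by SRB staining in parallel cultures.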
# [8] = read-out: Intercellular Adhesion Molecule 1 (ICAM1), ICAM1 (gene 3383); assay: BSK_BF4T_ICAM1: BioMAP Diversity Plus: BF4T Assay for Intercellular Adhesion Molecule 1 (ICAM1) Biomarker Activity (AID 2284260); conditions: primary human bronchial epithelial cells with fibroblasts
# Summary of the method: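 Co-culture of human bronchial epithelial cells and dermal fibroblasts exposed 24 h to chemical; cell-surface ICAM-1 quantified by ELISA. Parallel SRB total-protein staining assessed cytotoxicity; activity fitted relative to DMSO.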
# [9] = read-out: Interleukin-8 (IL8), CXCL8 (gene 3576); assay: BSK_MyoF_IL8: BioMAP Diversity Plus: MyoF Assay for Interleukin-8 (IL8) Biomarker Activity (AID 2284261); conditions: primary human lung fibroblasts
# Summary of the method: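 ELISA read-out of IL-8 from primary human lung fibroblasts, 24 h post-dose; positive-direction curve fitting relative to DMSO vehicle baseline.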
smiles,measurement,setting,value
O=C(CC(=O)C(F)(F)C(F)(F)C(F)(F)F)c1cccs1,outcome,[1],inactive
same,AC50,[2],18.7 µM (active)
same,outcome,[2],inactive
same,AC50,[3],27.7 µM (active) and 25.5 µM (active)
same,outcome,[4],inactive
same,outcome,[5],inactive
same,AC50,"CD69, CD69 (gene 969)",30 µM (active)
same,AC50,[6],12.8 µM (active) and 13 µM (active)
same,AC50,[7],22.9 µM (active) and 10.9 µM (active)
same,AC50,[8],20 µM (active) and 18.8 µM (active)
same,outcome,[9],inactive
Oc1c(Cl)cc(Cl)cc1Sc1cc(Cl)cc(Cl)c1O,AC50,[1],2.92 µM (active) and 2.86 µM (active)
same,AC50,[2],1.67 µM (active) and 1.83 µM (active)
same,outcome,[4],inactive
O=P(O)(O)CCC(F)(F)C(F)(F)C(F)(F)C(F)(F)C(F)(F)C(F)(F)F,outcome,[1],inactive
same,outcome,[2],inactive
same,outcome,[3],inactive
same,outcome,[4],inactive
same,outcome,[5],inactive
same,outcome,"CD69, CD69 (gene 969)",inactive
same,outcome,[6],inactive
same,outcome,[7],inactive
same,outcome,[8],inactive
same,outcome,[9],inactive
OCC(F)(F)C(F)(F)C(F)(F)C(F)(F)C(F)(F)C(F)(F)C(F)(F)C(F)(F)C(F)(F)C(F)(F)C(F)(F)F,outcome,[1],inactive
same,outcome,[2],inactive
same,outcome,[3],inactive
same,outcome,[4],inactive
same,outcome,[5],inactive
same,outcome,"CD69, CD69 (gene 969)",inactive
same,outcome,[6],inactive
same,outcome,[7],inactive
same,outcome,[8],inactive
same,outcome,[9],inactive
O=C(O)CCC(F)(F)C(F)(F)C(F)(F)C(F)(F)C(F)(F)F,outcome,[1],inactive
same,outcome,[2],inactive
same,outcome,[3],inactive
same,outcome,[4],inactive
same,outcome,[5],inactive
same,outcome,"CD69, CD69 (gene 969)",inactive
same,outcome,[6],inactive
same,outcome,[7],inactive
same,outcome,[8],inactive
same,outcome,[9],inactive
O=P(O)(O)CCC(F)(F)C(F)(F)C(F)(F)C(F)(F)C(F)(F)C(F)(F)C(F)(F)C(F)(F)F,outcome,[1],inactive
same,outcome,[2],inactive
same,outcome,[3],inactive
same,outcome,[4],inactive
same,outcome,[5],inactive
same,outcome,"CD69, CD69 (gene 969)",inactive
same,AC50,[6],8.05 µM (active)
same,outcome,[6],inactive
same,outcome,[7],inactive
same,outcome,[8],inactive
same,outcome,[9],inactive
CCCCCCCCCCCC,AC50,[1],20.2 µM (active) and 20.6 µM (active)
same,AC50,[2],10.4 µM (active) and 10.5 µM (active)
same,AC50,[4],20 µM (active) and 27.3 µM (active)
CCOC(=O)CN[C@@H](C(=O)N1CC[C@H]1C(=O)NCc1ccc(/C(N)=N/O)cc1)C1CCCCC1,outcome,[5],inactive
same,outcome,[9],inactive
O=C(O)CCC(F)(F)C(F)(F)C(F)(F)C(F)(F)C(F)(F)C(F)(F)F,outcome,[1],inactive
same,outcome,[2],inactive
same,outcome,[3],inactive
same,outcome,[4],inactive
same,outcome,[5],inactive
same,AC50,"CD69, CD69 (gene 969)",13.6 µM (active)
same,outcome,"CD69, CD69 (gene 969)",inactive
same,AC50,[6],2.88 µM (active)
same,outcome,[6],inactive
same,outcome,[7],inactive
same,outcome,[8],inactive
same,outcome,[9],inactive
CN(CCO)S(=O)(=O)C(F)(F)C(F)(F)C(F)(F)C(F)(F)C(F)(F)C(F)(F)C(F)(F)C(F)(F)F,outcome,[1],inactive
same,AC50,[2],0.0715 µM (active)
same,outcome,[2],inactive
same,outcome,[3],inactive
same,AC50,[4],1.42 µM (active)
same,outcome,[4],inactive
same,outcome,[5],inactive
same,outcome,"CD69, CD69 (gene 969)",inactive
same,outcome,[6],inactive
same,outcome,[7],inactive
same,outcome,[8],inactive
same,outcome,[9],inactive
CN(Cc1cnc2nc(N)nc(N)c2n1)c1ccc(C(=O)N[C@@H](CCC(=O)O)C(=O)O)cc1,outcome,[1],inactive
same,outcome,[2],inactive
same,outcome,[3],inactive
same,outcome,[4],inactive
same,outcome,[5],inactive
same,outcome,"CD69, CD69 (gene 969)",inactive
same,outcome,[6],inactive
same,outcome,[7],inactive
same,outcome,[8],inactive
same,outcome,[9],inactive
C=CC(=O)OCCC(F)(F)C(F)(F)C(F)(F)C(F)(F)C(F)(F)C(F)(F)C(F)(F)C(F)(F)F,outcome,[1],inactive
same,outcome,[2],inactive
same,outcome,[3],inactive
same,AC50,[4],16.9 µM (active)
same,outcome,[4],inactive
same,outcome,[5],inactive
same,outcome,"CD69, CD69 (gene 969)",inactive
same,outcome,[6],inactive
same,outcome,[7],inactive
same,outcome,[8],inactive
same,outcome,[9],inactive
O=C(NCc1ncc(C(F)(F)F)cc1Cl)c1c(Cl)cccc1Cl,outcome,[5],inactive
same,outcome,[9],inactive
Oc1ccc(Cc2ccccc2O)cc1,outcome,[1],inactive
same,outcome,[2],inactive
same,outcome,[4],inactive
Cc1ccc(C(=O)c2ccccc2)cc1,outcome,[5],inactive
same,outcome,[9],inactive
NC(=NCCCCCCN=C(N)/N=C(\N)Nc1ccc(Cl)cc1)/N=C(\N)Nc1ccc(Cl)cc1,AC50,[5],4.43 µM (active)
same,AC50,[9],5.05 µM (active)
O=C1OC2(c3ccccc31)c1cc(I)c(O)c(I)c1Oc1c2cc(I)c(O)c1I,AC50,[5],2.72 µM (active)
same,AC50,[9],3.37 µM (active)
O=C(O)C(F)(F)OC(F)(F)C(F)(F)OC(F)(F)C(F)(F)OC(F)(F)C(F)(F)C(F)(F)C(F)(F)F,AC50,[1],29.6 µM (active) and 27.5 µM (active)
same,AC50,[2],15.9 µM (active) and 18.7 µM (active)
same,AC50,[3],38.2 µM (active) and 24 µM (active)
same,outcome,[4],inactive
same,AC50,[5],14.6 µM (active) and 13.3 µM (active)
same,AC50,"CD69, CD69 (gene 969)",40.2 µM (active) and 24.2 µM (active)
same,AC50,[6],7.32 µM (active) and 7.02 µM (active)
same,AC50,[7],7.5 µM (active)
same,outcome,[7],inactive
same,AC50,[8],8.19 µM (active) and 7.58 µM (active)
same,AC50,[9],46.8 µM (active) and 44.5 µM (active)
O=C1NS(=O)(=O)c2ccccc21,outcome,[1],inactive
same,outcome,[2],inactive
same,outcome,[4],inactive
CCCCCc1ccc(O)cc1,AC50,[5],32.2 µM (active)
same,outcome,[9],inactive
O=S(=O)(O)C(F)(F)C(F)(F)C(F)(F)C(F)(F)C(F)(F)C(F)(F)C(F)(F)C(F)(F)C(F)(F)C(F)(F)F,outcome,[1],inactive
same,outcome,[2],inactive
same,outcome,[3],inactive
same,outcome,[4],inactive
same,outcome,[5],inactive
same,outcome,"CD69, CD69 (gene 969)",inactive
same,AC50,[6],5.78 µM (active) and 2.59 µM (active)
same,outcome,[7],inactive
same,outcome,[8],inactive
same,outcome,[9],inactive
CC[N+](CC)(CC)Cc1ccccc1,outcome,[5],inactive
same,outcome,[9],inactive
Oc1cc2ccccc2cc1O,outcome,[5],inactive
same,outcome,[9],inactive
COCN(COC)c1nc(N(COC)COC)nc(N(COC)COC)n1,outcome,[5],inactive
same,outcome,[9],inactive
O=C1c2ccc(O)c(O)c2C(=O)c2c(O)ccc(O)c21,outcome,[5],inactive
same,outcome,[9],inactive
C=CC(=C)CC/C=C(\C)CCC=C(C)C,outcome,[5],inactive
same,outcome,[9],inactive
C=CC(C)(CCC=C(C)C)OC(C)=O (centres undefined),outcome,[5],inactive
same,outcome,[9],inactive
OCCN1CN(CCO)CN(CCO)C1,outcome,[5],inactive
same,outcome,[9],inactive
Cc1ccc(N=Nc2c(O)ccc3ccccc23)c(C)c1,outcome,[5],inactive
same,outcome,[9],inactive
CC(C)(C)c1ccc(O)c(O)c1,AC50,[5],33.3 µM (active)
same,outcome,[9],inactive
Cc1cccc2c1ccc1ccccc12,outcome,[5],inactive
same,outcome,[9],inactive
CCCCC(CC)C(=O)OCCOCCOCCOCCOC(=O)C(CC)CCCC (centres undefined),outcome,[5],inactive
same,outcome,[9],inactive
CN(C)c1ccc(C(=C2C=CC(=[N+](C)C)C=C2)c2ccccc2)cc1,AC50,[5],0.675 µM (active)
same,AC50,[9],2.76 µM (active)
C=COC(=O)C(C)(C)CCCCCC,AC50,[5],34 µM (active)
same,outcome,[9],inactive
Clc1ccc(Nc2nnc(Cc3ccncc3)c3ccccc23)cc1,outcome,[5],inactive
same,outcome,[9],inactive
COC1=CC(=O)C[C@@H](C)[C@]12Oc1c(Cl)c(OC)cc(OC)c1C2=O,outcome,[5],inactive
same,outcome,[9],inactive
CCCCCCCCCCCCCCCCCC[N+](C)(C)Cc1ccccc1,AC50,[5],2.91 µM (active)
same,AC50,[9],5.06 µM (active)
C[C@]12CC[C@@H]3c4ccc(O)cc4CC[C@H]3[C@@H]1C[C@@H](O)[C@@H]2O,outcome,[5],inactive
same,outcome,[9],inactive
O=C(NO)c1ccccc1,outcome,[5],inactive
same,outcome,[9],inactive
COc1cccc(O)c1,outcome,[5],inactive
same,outcome,[9],inactive
CC1=NN(c2ccccc2)C(=O)C1,outcome,[5],inactive
same,outcome,[9],inactive
COc1cc(OC)nc(NC(=O)NS(=O)(=O)Nc2ccccc2C(=O)N(C)C)n1,outcome,[5],inactive
same,outcome,[9],inactive
